Compound activity (PubChem)
KinaseGlo FLuc = blocks Kinase-Glo luciferase, a counter-screen artifact; 200,000 tested, 0.28% active; AID 1379; Potency, µM (doses to about 38.3 µM), usual class: inhibitors; Q27757; Kinase-Glo luciferase, ATP luminescence, 8 min; further: nearly all actives have a fitted effect of over 60% in size
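Light output from Kinase-Glo luciferase with luciferin and 10 uM ATP in 50 mM imidazole pH 7.2, KCl, MgCl2, Tween 20, BSA; compound pin-delivered, 8-min ambient incubation, then luminescence read.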
NPC1 prom act = activates the NPC1 promoter. Huh7 NPC1 promoter luciferase reporter, 24 h. Potency, µM (titrated, usually from 9.22 µM), most hits filed as activators. 320,000 tested, 2.4% active. AID 485313; further: nearly all actives have a fitted effect of over 60% in size
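Huh7 cells stably carrying NPC1 promoter–luciferase, plated in Opti-MEM with 10% FBS for 2 h, were exposed to compound in DMSO for 24 h at 37 °C; luciferase reagent was added for 10 min and luminescence read.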
ELG1 genotox = induces genotoxicity in HEK293T cells with luciferase-tagged ELG1. HEK293T ELG1-luciferase reporter, luminescence, 16 h. Potency, µM (titrated, usually from 46 µM), usual class: activators. 330,000 tested, 1.3% active; further: nearly all actives have a fitted effect of over 60% in size
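Luminescence read-out: rising ELG1-luciferase signal, reflecting elevated ELG1 protein under genetic stress, flags genotoxic compounds. Cells were treated for 16 hr at 37 °C before ONE-Glo detection.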
SMN2 splice up = enhancers of SMN2 splice variant expression | Potency, µM (highest dose often 46.1 µM), most hits filed as activators | AID 1458 | HEK293 SMN2-luciferase splicing reporter, luminescence, 30-36 h | 210,000 tested, 2.8% active; further: nearly all actives have a fitted effect of over 55% in size
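qHTS luciferase splicing reporter: luminescence rises when SMN2 exon 7 is included in transfected HEK293 cells. Compound exposure lasted 30-36 h at 37C, with 4.5 mM final sodium butyrate as control, followed by a ONE-Glo read.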
Rab9 prom act = Rab9 promoter activation. 320,000 tested, 2.8% active. Potency, µM (titrated, usually from 9.22 µM), most hits filed as activators. AID 485297. Huh7 Rab9 promoter-luciferase reporter, luminescence, 24 h; further: nearly all actives have a fitted effect of over 60% in size
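Using Huh7 cells stably transfected with Rab9 promoter–luciferase, compounds were incubated 24 h at 37 °C, 5% CO2; luciferase luminescence was read 10 min after reagent addition.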
FLuc modulator = inhibits or activates purified firefly luciferase, miR-21 counter-screen | P08659 | purified FLuc, Km substrates, luminescence inhibition | Potency, µM (doses to about 57.5 µM), hits mostly inhibitors | 360,000 tested, 6.9% active | AID 588342; further: nearly all actives have a fitted effect of over 55% in size
Target sequence (P08659 whole entry, looked up): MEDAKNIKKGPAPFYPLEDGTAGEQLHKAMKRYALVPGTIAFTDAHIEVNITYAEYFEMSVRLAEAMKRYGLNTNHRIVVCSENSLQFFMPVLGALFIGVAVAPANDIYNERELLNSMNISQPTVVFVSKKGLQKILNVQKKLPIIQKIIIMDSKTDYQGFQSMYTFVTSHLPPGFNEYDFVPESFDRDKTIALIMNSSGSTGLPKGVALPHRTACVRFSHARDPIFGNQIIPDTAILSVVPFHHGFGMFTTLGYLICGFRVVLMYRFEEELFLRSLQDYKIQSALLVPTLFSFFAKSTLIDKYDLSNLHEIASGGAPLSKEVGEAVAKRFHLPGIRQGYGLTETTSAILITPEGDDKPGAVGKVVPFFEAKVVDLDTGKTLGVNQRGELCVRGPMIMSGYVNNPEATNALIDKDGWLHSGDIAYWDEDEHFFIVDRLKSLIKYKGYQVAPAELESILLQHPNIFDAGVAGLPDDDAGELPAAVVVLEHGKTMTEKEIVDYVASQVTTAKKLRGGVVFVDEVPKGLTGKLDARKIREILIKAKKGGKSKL
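Purified P. pyralis luciferase, 10 nM final, with Km-level 10 uM D-luciferin and 10 uM ATP in 50 mM Tris acetate pH 7.5, 10 mM Mg acetate, 0.01% Tween-20, 0.05% BSA; 6-point qHTS titration about 60 µM downward; luminescence read.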
Large screens that a line does not name were inactive. Hits are enriched below; roughly 7.5% of the tested compounds scored in any of these assays. The call rests on the fitted dose curve; in most records, active means well fitted curve in the direction sought with a large enough effect; inconclusive means small, poorly fitted or top-dose-only effect, or another doubt; inactive means no such curve, though single readings can be large; an effect the other way counts as inactive or inconclusive.

CCOC(=O)C1CCCN(C(=O)c2ccc3oc(Cc4ccccc4)nc3c2)C1 (stereo not given)	NPC1 prom act 3.5µM, ELG1 genotox inconclusive, Rab9 prom act 4.5µM, FLuc modulator 12µM (no result: KinaseGlo FLuc, SMN2 splice up)
Cc1ccc(-n2c(C)cc(/C=C3/C(=O)NC(=O)N(C)C3=O)c2C)cc1	FLuc modulator 0.6µM
Cc1ccc(-n2c(C)cc(/C=C3/C(=O)NC(=O)N(Cc4ccco4)C3=O)c2C)cc1	FLuc modulator 19µM
CCOP(=S)(OCC)SCSC(C)(C)C	none (no result: KinaseGlo FLuc, NPC1 prom act, ELG1 genotox, Rab9 prom act, FLuc modulator)
Cc1ccc(OCC(=O)N/N=C\c2ccc(O)c([N+](=O)[O-])c2)c([N+](=O)[O-])c1	FLuc modulator 27µM
[Cl][Pd][Cl].[S-]C1=C2N=CN[C-]2[NH+]=C[N-]1.[S-]c1ncnc2[nH]cnc12	none (no result: NPC1 prom act, ELG1 genotox, Rab9 prom act, FLuc modulator)
O=C1NC(=O)C(=Cc2ccc(-c3ccc(Cl)cc3)o2)C(=O)N1	FLuc modulator 6.7µM (no result: KinaseGlo FLuc, SMN2 splice up)
Nc1c(C(=O)Nc2ccc([As](=O)(O)O)cc2)cnc2nnnn12	none (no result: NPC1 prom act, ELG1 genotox, Rab9 prom act, FLuc modulator)
c1ccc2sc(NC3=NCCN3)nc2c1	NPC1 prom act inconclusive, SMN2 splice up inconclusive, Rab9 prom act inconclusive, FLuc modulator inconclusive
C=CC(C)(C)c1c2c(c(O)c3c(=O)c4ccc(O)c(O)c4oc13)C=CC(C)(C)O2	none (no result: NPC1 prom act, ELG1 genotox, Rab9 prom act, FLuc modulator)
C[C@@]12CC[C@H](O[C@@H]3O[C@H](CO)[C@@H](O)[C@H](O)[C@@H]3O)C[C@@H]1CC[C@H]1[C@H]2CC[C@@]2(C)[C@@H](C3=CCOC3=O)CC[C@]12O	none (no result: NPC1 prom act, ELG1 genotox, Rab9 prom act, FLuc modulator)
O=[As](O)(O)c1ccc(Cc2ccc([As](=O)(O)O)cc2)cc1	none (no result: NPC1 prom act, ELG1 genotox, Rab9 prom act, FLuc modulator)
CN(C)C(=O)Oc1ccc(OC(=O)c2ccccc2)cc1	KinaseGlo FLuc inconclusive, ELG1 genotox inconclusive, FLuc modulator 6.7µM
CCOc1ccc(NCc2cccn2-c2nnc(N3CCC(C(=O)NCC(C)c4ccccc4)CC3)s2)cc1 (stereo not given)	none (no result: KinaseGlo FLuc, NPC1 prom act, ELG1 genotox, Rab9 prom act)
COc1ccc2nc(NC3=NCCN3)sc2c1	NPC1 prom act 2.8µM, ELG1 genotox 18µM, SMN2 splice up 10µM, Rab9 prom act 2.5µM, FLuc modulator 5.4µM
N#Cc1cc2c(nc1SCC(=O)Nc1cccc(F)c1)C1CCN2CC1	SMN2 splice up 6.3µM (no result: KinaseGlo FLuc, NPC1 prom act, ELG1 genotox, Rab9 prom act)
Cc1cc(/C=C2\C(=O)NC(=O)N(Cc3ccco3)C2=O)c(C)n1-c1ccc(C(=O)O)cc1	none (no result: KinaseGlo FLuc, SMN2 splice up)
NNc1nncn1N	none (no result: NPC1 prom act, ELG1 genotox, Rab9 prom act, FLuc modulator)
CCOc1ccc2nc(N3CCC(C(=O)Nc4ccc(Br)cc4F)CC3)sc2c1	SMN2 splice up 13µM, FLuc modulator 15µM (no result: KinaseGlo FLuc, NPC1 prom act, ELG1 genotox, Rab9 prom act)
O=C1NC(=O)C(=Cc2ccc(-c3ccc(S(=O)(=O)N4CCOCC4)cc3)o2)C(=O)N1	FLuc modulator inconclusive (no result: KinaseGlo FLuc, SMN2 splice up)
Cc1ccccc1-n1c(C)cc(/C=C2/C(=O)NC(=O)N(Cc3ccco3)C2=O)c1C	FLuc modulator 19µM
Nc1c2c(nc3sc4c(c13)CCCC4)CCCCC2	NPC1 prom act 2.8µM, SMN2 splice up 8.9µM, Rab9 prom act 2.2µM, FLuc modulator 1.9µM
Cc1ccc(/C=C2\C(=O)NC(=O)N(CCc3ccc(F)cc3)C2=O)o1	ELG1 genotox inconclusive
CN1C(=O)C(=Cc2ccc(Sc3ccccc3)o2)C(=O)N(C)C1=O	FLuc modulator inconclusive
Cc1ccc(/C=C2\C(=O)NC(=S)N(c3cccc(F)c3)C2=O)o1	FLuc modulator 17µM (no result: KinaseGlo FLuc, SMN2 splice up)
Cc1cc(/C=C2\C(=O)NC(=O)N(Cc3ccco3)C2=O)c(C)n1-c1ccc(O)cc1	FLuc modulator 15µM (no result: SMN2 splice up)
O=C1NC(=O)C(=Cc2ccc(Sc3ccccc3)o2)C(=O)N1	ELG1 genotox inconclusive, FLuc modulator 24µM (no result: KinaseGlo FLuc, SMN2 splice up)
Cc1ccc(N2C(=O)NC(=O)/C(=C\c3cc(C)n(-c4ccc(C(=O)O)cc4)c3C)C2=O)cc1	none (no result: KinaseGlo FLuc, SMN2 splice up)
O=C1NC(=S)N(c2ccc(F)cc2)C(=O)/C1=C\c1ccoc1	FLuc modulator 24µM (no result: KinaseGlo FLuc, SMN2 splice up)
O=C1NC(=O)C(=Cc2ccc(-c3ccc(F)cc3O)o2)C(=O)N1	FLuc modulator 13µM (no result: KinaseGlo FLuc, SMN2 splice up)
COc1cc(N2CCOCC2)ccc1/C=C1\C(=O)NC(=O)N(Cc2ccc3c(c2)OCO3)C1=O	FLuc modulator 17µM
